In PubChem BioAssay (Tox21):
Results filed as inconclusive are left out. Entries that show only a call come without a potency. Calls of active or inactive are those of the source. Calls come from the whole dose curve; as a rule, active = well fitted cell-killing curve with a large enough effect in the repeat runs; inconclusive = weak or mixed curves, or effect the other way; inactive = flat fitted curve, though single readings scatter.

Test: Nuclear factor erythroid 2-related factor 2/antioxidant responsive element (Nrf2/ARE) small molecule agonists: qHTS cell viability counter screen in human keratinocytes (AID 1919968); note: nearly all actives have a fitted effect of over 55% in size
Conditions: KeratinoSens HaCaT ARE cells viability, CellTiter-Fluor, 24 h; series mostly up to 92.4 µM
Source text: U.S. Tox21 Program National Center for Advancing Translational Sciences [NCATS] Division of Preclinical Innovation [DPI] U.S. Environmental Protection Agency [EPA] National Institutes of Environmental Health Sciences [NIEHS] National Toxicology Program [NTP] U.S. Food and Drug Administration [FDA] Tox21 Assay Overview: Oxidative stress has been implicated in the pathogenesis of a variety of diseases ranging from cancer to neurodegeneration. The antioxidant response element (ARE) signaling pathway plays an important role in the amelioration of oxidative stress. The KeratinoSens (Givaudan, Switzerland) is an in vitro test method which quantifies luciferase induction as a measure of activation of Keap1-Nrf2-antioxidationt/electrophile response element (ARE) dependant pathway in HaCaT human keratinocytes stably transfected with a selectable plasmid. The KeratinoSens assay is a cell-based assay with a reporter cell line to detect potential skin sensitizers by their ability to induce the Nrf2/ARE-response. The activation of the report gene under culture conditions can be detected by ONE-Glo Luciferase Assay System (Promega, Madison, WI). This cell line has been used to screen the Tox21 10K compound library to identify agonists that induce oxidative stress. The cytotoxicity of the Tox21 compound library against the KS-ARE cell line was tested in parallel by measuring the cell viability using CellTiter- Fluor assay system (Promega, Madison, WI) in the same wells.
Tox21 Assay Protocol Summary: HaCaT derived cell line KeratinoSens were dispensed at 1,500 cells/5uL/well in 1536-well white wall/solid bottom plates using a Multidrop Combi (ThermoFisher Scientific, Waltham, MA) dispenser. After the assay plates were incubated at 37 C/5% CO2 for 5 h, 23 nL of compounds dissolved in DMSO, positive controls or DMSO only was transferred to the assay plate by a pintool workstation (Kalypsys, San Diego, CA). The plates were incubated at 37 C/5% CO2 for 23 h, followed by addition of 1uL/well of CellTiter-Fluor reagent into the assay plates using a Flying Reagent Dispenser (Aurora Discovery, San Diego, CA) for cell viability readout that measures cytotoxicity. After 1 h incubation at 37 C/5% CO2 the fluorescence intensity was measured using a ViewLux (PerkinElmer, Shelton, CT) plate reader.
Potency is the fitted concentration of half-maximal effect.

| SMILES | Potency | activity change, negative = cytotoxicity |
| --- | --- | --- |
| CCOC(=O)[C@@H](C)Oc1ccc(Oc2nc3ccc(Cl)cc3o2)cc1 | inactive | – |
| CCCCCC | inactive | – |
| CO/N=C(/C(=O)N[C@@H]1C(=O)N2C(C(=O)OCOC(=O)C(C)(C)C)=C(C)CS[C@H]12)c1csc(N)n1 | inactive | – |
| Cc1ncc(COP(=O)(O)O)c(C=O)c1O | inactive | – |
| CC1=C(Br)C(=O)C(Br)=C/C1=C(/c1ccccc1S(=O)(=O)O)c1cc(Br)c(O)c(Br)c1C | 18.6 µM (active) | – |
| O=C(O)CN(CCOCCOCCN(CC(=O)O)CC(=O)O)CC(=O)O | – | -7.96% [at 0.349 µM] (inactive) |
| CC(C)COC(=O)CC(C(=O)OCC(C)C)S(=O)(=O)O (stereo not given) | inactive | – |
| Cc1cc(C2CCCCC2)n(O)c(=O)c1 | 13.3 µM (active) | – |
| COCCOC(=O)CC#N | inactive | – |
| CC1CCC(CO)CC1 (stereo not given) | inactive | – |
| N/C(=N\N=C\c1ccc(Cl)cc1)N/N=C/c1ccc(Cl)cc1 | 26.6 µM (active) | – |
| C[C@]12CCC(=O)C=C1CC[C@H]1[C@@H]3CC[C@](O)(C(=O)CO)[C@@]3(C)C[C@H](O)[C@@]12F | inactive | – |
| N[C@@H](CS)C(=O)O | inactive | – |
| C[C@@H](O)[C@H]1C(=O)N2C(C(=O)O)=C(S[C@@H]3CN[C@H](CNS(N)(=O)=O)C3)[C@H](C)[C@H]12 | inactive | – |
| CC(C)CCCCCCN | inactive | – |
| CCC(C)[O-].CCC(C)[O-].CCOC(=O)/C=C(/C)[O-].[Al+3] | inactive | – |
| CN(C)CCCN1c2ccccc2Sc2ccc(Cl)cc21 | 54.5 µM (active) | – |
| C[C@H]1[C@H]2CC[C@H]3[C@@H]4CC=C5C[C@@H](N(C)C)CC[C@]5(C)[C@H]4CC[C@]23CN1C | inactive | – |
| Cc1cc(NC(=O)C(=O)O)cc(C)c1Oc1ccc(O)c2c1CCC2 | inactive | – |
| Cc1onc(-c2c(Cl)cccc2Cl)c1C(=O)Cl | inactive | – |

| SMILES | Potency | activity change, negative = cytotoxicity |
| --- | --- | --- |
| CC(C)c1cccc(C(C)C)c1NC(=O)NS(=O)(=O)c1cc(C(C)(C)O)co1 | inactive | – |
| O=C1c2ccccc2Cc2ccccc21 | inactive | – |
| CC(=O)OCC1=C(C(=O)O)N2C(=O)[C@@H](NC(=O)CSc3ccncc3)[C@H]2SC1 | inactive | – |
| O=C1c2c(O)ccc([N+](=O)[O-])c2C(=O)c2c([N+](=O)[O-])ccc(O)c21 | 15.2 µM (active) | – |
| CCc1c2c(nc3ccc(OC(=O)N4CCC(N5CCCCC5)CC4)cc13)-c1cc3c(c(=O)n1C2)COC(=O)[C@]3(O)CC | inactive | – |
| CC(C)COC(=O)COc1ccc(Cl)cc1Cl | inactive | – |
| CC1(C)CC(=O)CC(C)(C)N1 | inactive | – |
| O=C(NOCC1CC1)c1ccc(F)c(F)c1Nc1ccc(I)cc1Cl | 29.8 µM (active) | – |
| OCCOc1cccc(OCCO)c1 | inactive | – |
| OCCCCCO | inactive | – |
| c1coc(Cn2cccc2)c1 | inactive | – |
| CC[C@H](C)COC(=O)/C=C/c1ccc(N=Cc2ccc(OC)cc2)cc1 | inactive | – |
| O=C(CS)OCCOC(=O)CS | inactive | – |
| Clc1cc(Cl)c2c(c1)N=C1CCCCCN1C2 | inactive | – |
| CSC(=O)c1cccc2nnsc12 | inactive | – |
| CCCC[N+](C)(CCCC)CCCC | inactive | – |
| CN(C)C(=O)Oc1cccc([N+](C)(C)C)c1 | inactive | – |
| C[Si](C)(C)C | inactive | – |
| O=C(O)c1c(Cl)ccc(Cl)c1Cl | inactive | – |
| Cc1ccc(C(C)C)cc2c(C)ccc1-2 | inactive | – |
